This note sets out measurements from PubChem BioAssay (NCI).

Test in all cases: NCI-60 one-dose screen, 48 h (100 = growth as untreated, 0 = no growth, -100 = all killed)
Conditions in all cases: 10 µM unless noted

Test [1] deals with EKVX NSCLC.
For test [2], the system named is SN12C renal.
The subject of test [3] is UO-31 renal.
Test [4] deals with ACHN renal.
In test [5] the test system is CAKI-1 renal.
The subject of test [6] is A498 renal.
In test [7] the test system is CCRF-CEM leukemia.
Test [8] relates to MOLT-4 leukemia.
Test [9] deals with SR leukemia.
Test [10] has as its system RPMI-8226 leukemia.
Test [11] deals with OVCAR-8 ovarian.
Test [12] concerns OVCAR-5 ovarian.
Test [13] deals with SK-OV-3 ovarian.
Test [14] has as its system IGROV1 ovarian.
For test [15], the system named is OVCAR-3 ovarian.
For test [16], the system named is HS 578T breast.
In test [17] the test system is NCI/ADR-RES ovarian.
The subject of test [18] is T-47D breast.
For test [19], the system named is OVCAR-4 ovarian.

SMILES strings stand for the structures. Compounds without any hit were thinned out: in the full panel of roughly 83,000, 20% have a hit.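 96-well plates, one dose, 48 hours. Percent growth reported; active if below 10.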 A number with no mark means an inactive call. Active and inactive are the calls of the source.

Regarding `O=C1Nc2ccc(Cl)cc2/C1=C/c1ccc(OCC(=O)c2ccc(Br)cc2)cc1`, the growth is 81.6% in test [1]; 93.5% in [2]; 73.4% in test [3]; 88.4% in [4]; 76.1% in test [5]; 107% in [6]. Moreover, the growth in test [7] was 102%; in [8] it was 95.6%; in test [9], 103%; in [10] it was 101%; in test [11], 96%; in [12], 93.2%. Moreover, the growth is 79.9% in test [13]; 63% in test [14]; 90.3% in test [15]; 89.3% in [16]; 93.3% in [17]; 84.2% in test [18].

On to `OC1CCc2c(-c3ccc4ncnc(N5CCc6cc(F)c(Cl)cc65)c4c3)cncc21` (configuration not stated), for which the growth in [1] is 27.1%; in [2] it was 39.3%; in test [3] it was 19%; in test [4] it was 18.6%; in test [5], 22.5%; in [6] it was -13.1% (active). In addition, the growth was 40.3% in test [7]; 21.9% in test [8]; 47.9% in test [9]; 15.9% in test [10]; 52.9% in test [11]; 46.6% in [12]. Further, the growth was 58.1% in [13]; -13.2% (active) in [14]; 37.6% in test [15]; 27.8% in test [16]; 51.1% in test [17]; 7.03% (active) in test [18].

Regarding `CC(C)(O)c1cncc(-c2ccc3ncnc(N4CCc5cc(F)c(Cl)cc54)c3c2)c1`, the growth is -2.39% (active) in test [1]; 18.6% in [2]; 6.25% (active) in [3]; 11.3% in [4]; 10.6% in test [5]; -39.6% (active) in [6]. In addition, the growth in test [7] is 22.2%; in test [8], 0.627% (active); in [9], 18%; in test [10] it was 6.02% (active); in test [11], 25.9%; in test [12] it was 25.9%. Besides, the growth was 1.96% (active) in test [13]; -35.7% (active) in test [14]; 5.16% (active) in [15]; -8.48% (active) in test [16]; 31.1% in [17]; 4.63% (active) in test [18].

`CCOC(=O)c1c(Nc2ccccc2)nn2c(-c3ccco3)c(C#N)cnc12`: the growth was 75.7% in test [1]; 92.9% in test [2]; 71% in test [3]; 56.5% in test [4]; 90.1% in [5]; 45.1% in test [6]. Further, the growth in [7] was 82.4%; in test [8], 92.2%; in test [10], 79.3%; in [11], 82.1%; in test [12], 109%; in test [19], 86.6%. The growth was 109% in [13]; 100% in test [14]; 131% in [15]; 72% in test [16]; 80% in test [17]; 87.8% in test [18].

Consider `CCOC(=O)c1c(Nc2ccccc2)nn2c(N)c(C#N)c(-c3ccc(Cl)cc3)nc12`, for which the growth is 68.9% in [1]; 53.1% in [2]; 93.8% in test [3]; 42.1% in test [4]; 31.5% in test [5]; 63.3% in test [6]. In addition, the growth was 83% in [7]; 87.5% in test [8]; 86.9% in test [9]; 86.1% in test [10]; 42.5% in test [11]; 78.5% in [12]. Besides, the growth in test [13] was 59.4%; in test [14] it was 70.5%; in test [15], 81.8%; in test [17], 71%; in test [18], 68.5%.

As to `Clc1ccc2c(OCCCN3CCOCC3)c3oc4ccccc4c3nc2c1`, the growth in [1] is 34.6%; in test [2] it was 30.4%; in test [3] it was 22.2%; in test [4], 15.3%; in [5], 19.7%; in [6] it was 13.6%. The growth was 11.7% in test [8]; 11.9% in [9]; 29% in [10]; 31.2% in test [11]; 35.1% in [12]; 59% in test [19]. The growth in [13] is 71.8%; in test [14], 19.7%; in test [15] it was 69.5%; in test [17], 36.3%; in test [18], 40.8%.

`N#Cc1nc(-c2ccccc2)oc1S(N)(=O)=O`: the growth in test [1] was 97.5%; in test [2], 49.6%; in [3], 72.3%; in test [4], 73%; in test [5], 63.1%; in [6] it was 83.1%. For the same compound, the growth is 14.6% in [7]; 41.4% in test [8]; 3.32% (active) in [9]; 46.2% in test [10]; 79.1% in [11]; 74.1% in test [12]. In addition, the growth was 135% in test [13]; 49.2% in [14]; 77.4% in [15]; 95% in [16]; 82.7% in [17]; 64.1% in test [18].

Regarding `CN(C)CCCOc1c2ccc(Cl)cc2nc2c1oc1ccccc12`, the growth in [1] is -41.6% (active); in test [2], 18%; in test [3], -51.9% (active); in test [4], -6.02% (active); in [5], 1.08% (active); in test [6], -91.8% (active). The growth in test [7] is 0.191% (active); in [8], -17% (active); in test [9] it was -34.2% (active); in [10], -22.1% (active); in test [11] it was -17.8% (active); in test [12], 4.62% (active). For the same compound, the growth in test [19] was 1.72% (active); in [13] it was -8.76% (active); in test [14] it was -8.93% (active); in test [15], -10.4% (active); in test [17], 3.15% (active); in [18], 13.5%.
